# PubChem BioAssay AID1159580 (chemical genetic matrix, 2015)
# The whole screen tested about 5,500 compounds, of which about 2,000 (36%) were called active. About 18% were inconclusive and are not listed. The list shows a part of the results. Values without a mark were called inactive. No stated cut-off is given here; in the data, active means normalized growth mostly below about 0.91 (no sharp cut-off); inconclusive means no clear call, values can overlap the other calls; inactive means mostly above about 0.92.
# Assay: chemical genetic growth profiling, strain panel (AID 1159580);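 further: tested at 20 µM; growth read once vehicle control cultures reached saturation at 30 °C; 1 = growth at the plate median or of vehicle wells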
# Conditions: S. cerevisiae deletion strains, growth OD
structure (smiles),measurement,setting,value
CC(C)Oc1ccc2c(=O)cc(-c3ccccc3)oc2c1,normalized growth,"locus YAL013W, strain DEP1, stronger effect = lower value",0.892 (active)
same,normalized growth,"locus YAL021C, strain ccr4, stronger effect = lower value",0.956
same,normalized growth,"locus YAL026C, strain drs2, stronger effect = lower value",0.934
same,normalized growth,"locus YAL030W, strain snc1, stronger effect = lower value",0.955
same,normalized growth,"locus YBL061C, strain skt5, stronger effect = lower value",0.929
same,normalized growth,"locus YBR009C, strain hhf1, stronger effect = lower value",0.952
same,normalized growth,"locus YBR021W, strain FUR4, stronger effect = lower value",0.844 (active)
same,normalized growth,"locus YBR023C, strain chs3, stronger effect = lower value",0.944
same,normalized growth,"locus YBR171W, strain sec66, stronger effect = lower value",0.912
same,normalized growth,"locus YBR229C, strain ROT2, stronger effect = lower value",0.915
same,normalized growth,"locus YBR231C, strain swc5, stronger effect = lower value",0.937
same,normalized growth,"locus YBR279W, strain paf1, stronger effect = lower value",0.963
same,normalized growth,"locus YCL011C, strain gbp2, stronger effect = lower value",0.923
same,normalized growth,"locus YCL016C, strain dcc1, stronger effect = lower value",0.94
same,normalized growth,"locus YCL029C, strain bik1, stronger effect = lower value",0.88 (active)
same,normalized growth,"locus YCL061C, strain MRC1, stronger effect = lower value",0.918 (active)
same,normalized growth,"locus YCL069W, strain vba3, stronger effect = lower value",0.95
same,normalized growth,"locus YCR088W, strain abp1, stronger effect = lower value",0.933
same,normalized growth,"locus YDL005C, strain med2, stronger effect = lower value",0.96
same,normalized growth,"locus YDL035C, strain GPR1, stronger effect = lower value",0.984
same,normalized growth,"locus YDL040C, strain nat1, stronger effect = lower value",0.953
same,normalized growth,"locus YDL074C, strain BRE1, stronger effect = lower value",0.871
same,normalized growth,"locus YDL101C, strain DUN1, stronger effect = lower value",0.938
same,normalized growth,"locus YDL185W, strain tfp1, stronger effect = lower value",0.423 (active)
same,normalized growth,"locus YDL192W, strain arf1, stronger effect = lower value",0.884 (active)
same,normalized growth,"locus YDR001C, strain nth1, stronger effect = lower value",0.943
same,normalized growth,"locus YDR069C, strain doa4, stronger effect = lower value",0.972
same,normalized growth,"locus YDR101C, strain arx1, stronger effect = lower value",0.906 (active)
same,normalized growth,"locus YDR137W, strain rgp1, stronger effect = lower value",0.834 (active)
same,normalized growth,"locus YDR150W, strain NUM1, stronger effect = lower value",0.937
same,normalized growth,"locus YDR159W, strain sac3, stronger effect = lower value",0.919
same,normalized growth,"locus YDR162C, strain NBP2, stronger effect = lower value",0.953
same,normalized growth,"locus YDR195W, strain ref2",1.03
same,normalized growth,"locus YDR297W, strain sur2, stronger effect = lower value",0.95
same,normalized growth,"locus YDR318W, strain mcm21, stronger effect = lower value",0.885 (active)
same,normalized growth,"locus YDR334W, strain swr1, stronger effect = lower value",0.953
same,normalized growth,"locus YDR335W, strain msn5, stronger effect = lower value",0.962
same,normalized growth,"locus YDR388W, stronger effect = lower value",0.876 (active)
same,normalized growth,"locus YDR392W, strain spt3, stronger effect = lower value",0.358 (active)
same,normalized growth,"locus YDR502C, strain sam2, stronger effect = lower value",0.904 (active)
same,normalized growth,"locus YEL003W, strain gim4, stronger effect = lower value",0.887 (active)
same,normalized growth,"locus YEL037C, strain rad23, stronger effect = lower value",0.953
same,normalized growth,"locus YEL061C, strain CIN8 (second series), stronger effect = lower value",0.916
same,normalized growth,"locus YEL061C, strain CIN8, stronger effect = lower value",0.923 (active)
same,normalized growth,"locus YER015W, strain faa2, stronger effect = lower value",0.962
same,normalized growth,"locus YER016W, strain bim1, stronger effect = lower value",0.956
same,normalized growth,"locus YER110C, stronger effect = lower value",0.886 (active)
same,normalized growth,"locus YER111C, strain swi4, stronger effect = lower value",0.959
same,normalized growth,"locus YER155C, strain BEM2 (second series), stronger effect = lower value",0.679 (active)
same,normalized growth,"locus YER155C, strain BEM2, stronger effect = lower value",0.85 (active)
same,normalized growth,"locus YER167W, strain BCK2, stronger effect = lower value",0.925
same,normalized growth,"locus YFR010W, strain ubp6, stronger effect = lower value",0.936
same,normalized growth,"locus YGL078C, strain dbp3, stronger effect = lower value",0.815 (active)
same,normalized growth,"locus YGL086W, strain mad1, stronger effect = lower value",0.91 (active)
same,normalized growth,"locus YGL167C, strain pmr1, stronger effect = lower value",0.946
same,normalized growth,"locus YGL173C, strain kem1, stronger effect = lower value",0.943
same,normalized growth,"locus YGL227W, strain vid30, stronger effect = lower value",0.905 (active)
same,normalized growth,"locus YGL240W, strain doc1, stronger effect = lower value",0.901
same,normalized growth,"locus YGL248W, strain PDE1, stronger effect = lower value",0.912
same,normalized growth,"locus YGL253W, strain hxk2, stronger effect = lower value",0.926
same,normalized growth,"locus YGR078C, strain PAC10, stronger effect = lower value",0.903
same,normalized growth,"locus YGR135W, strain pre9, stronger effect = lower value",0.907
same,normalized growth,"locus YGR252W, strain gcn5, stronger effect = lower value",0.827
same,normalized growth,"locus YHR013C, strain ard1, stronger effect = lower value",0.859
same,normalized growth,"locus YHR027C, strain rpn1, stronger effect = lower value",0.947
same,normalized growth,"locus YHR030C, strain SLT2, stronger effect = lower value",0.92
same,normalized growth,"locus YHR079C, strain IRE1 (second series), stronger effect = lower value",0.888 (active)
same,normalized growth,"locus YHR094C, strain hxt1, stronger effect = lower value",0.879 (active)
same,normalized growth,"locus YHR129C, strain ARP1, stronger effect = lower value",0.916 (active)
same,normalized growth,"locus YHR142W, strain chs7, stronger effect = lower value",0.735 (active)
same,normalized growth,"locus YHR200W, strain rpn10, stronger effect = lower value",0.869 (active)
same,normalized growth,"locus YIL066C, strain RNR3, stronger effect = lower value",0.939
same,normalized growth,"locus YIL073C, strain SPO22, stronger effect = lower value",0.921
same,normalized growth,"locus YIL125W, strain kgd1, stronger effect = lower value",0.715 (active)
same,normalized growth,"locus YIR030C, strain dcg1, stronger effect = lower value",0.878 (active)
same,normalized growth,"locus YJL092W, strain hpr5, stronger effect = lower value",0.928
same,normalized growth,"locus YJL095W, strain BCK1 (second series), stronger effect = lower value",0.948
same,normalized growth,"locus YJL095W, strain BCK1, stronger effect = lower value",0.888
same,normalized growth,"locus YJL115W, strain asf1, stronger effect = lower value",0.958
same,normalized growth,"locus YJL129C, strain trk1, stronger effect = lower value",0.815 (active)
same,normalized growth,"locus YJL134W, strain LCB3, stronger effect = lower value",0.909 (active)
same,normalized growth,"locus YJL154C, strain vps35, stronger effect = lower value",0.952
same,normalized growth,"locus YJL164C, strain tpk1, stronger effect = lower value",0.923
same,normalized growth,"locus YJL166W, strain qcr8, stronger effect = lower value",0.893 (active)
same,normalized growth,"locus YJL168C, strain set2, stronger effect = lower value",0.872 (active)
same,normalized growth,"locus YJL187C, strain SWE1 (second series), stronger effect = lower value",0.906
same,normalized growth,"locus YJL187C, strain SWE1, stronger effect = lower value",0.951
same,normalized growth,"locus YJR043C, strain POL32, stronger effect = lower value",0.941
same,normalized growth,"locus YJR075W, strain HOC1, stronger effect = lower value",0.904
same,normalized growth,"locus YKL009W, strain mrt4, stronger effect = lower value",0.452 (active)
same,normalized growth,"locus YKL068W, stronger effect = lower value",0.797 (active)
same,normalized growth,"locus YKL085W, strain MDH1 (second series), stronger effect = lower value",0.667 (active)
same,normalized growth,"locus YKL085W, strain MDH1, stronger effect = lower value",0.667 (active)
same,normalized growth,"locus YKL160W, strain elf1, stronger effect = lower value",0.913
same,normalized growth,"locus YKL190W, strain CNB1, stronger effect = lower value",0.945
same,normalized growth,"locus YKR001C, strain vps1, stronger effect = lower value",0.83 (active)
same,normalized growth,"locus YKR026C, strain gcn3, stronger effect = lower value",0.934
same,normalized growth,"locus YKR091W, strain srl3, stronger effect = lower value",0.965
same,normalized growth,"locus YLL001W, strain dnm1, stronger effect = lower value",0.951
same,normalized growth,"locus YLL026W, stronger effect = lower value",0.955
same,normalized growth,"locus YLL041C, strain sdh2, stronger effect = lower value",0.957
same,normalized growth,"locus YLR027C, strain aat2, stronger effect = lower value",0.957
same,normalized growth,"locus YLR039C, strain RIC1, stronger effect = lower value",0.815
same,normalized growth,"locus YLR058C, strain SHM2, stronger effect = lower value",0.915
same,normalized growth,"locus YLR102C, strain apc9, stronger effect = lower value",0.881 (active)
same,normalized growth,"locus YLR221C, strain rsa3, stronger effect = lower value",0.895 (active)
same,normalized growth,"locus YLR258W, strain gsy2, stronger effect = lower value",0.948
same,normalized growth,"locus YLR262C, strain YPT6 (second series), stronger effect = lower value",0.821 (active)
same,normalized growth,"locus YLR262C, strain YPT6, stronger effect = lower value",0.861
same,normalized growth,"locus YLR268W, strain sec22, stronger effect = lower value",0.906
same,normalized growth,"locus YLR320W, strain mms22, stronger effect = lower value",0.785 (active)
same,normalized growth,"locus YLR330W, strain CHS5, stronger effect = lower value",0.896 (active)
same,normalized growth,"locus YLR342W, strain FKS1 (second series), stronger effect = lower value",0.911
same,normalized growth,"locus YLR342W, strain FKS1, stronger effect = lower value",0.916
same,normalized growth,"locus YLR357W, strain rsc2, stronger effect = lower value",0.869
same,normalized growth,"locus YLR370C, strain arc18, stronger effect = lower value",0.941
same,normalized growth,"locus YLR371W, strain rom2, stronger effect = lower value",0.898 (active)
same,normalized growth,"locus YLR384C, strain iki3, stronger effect = lower value",0.944
same,normalized growth,"locus YLR418C, strain cdc73, stronger effect = lower value",0.814 (active)
same,normalized growth,"locus YML016C, strain PPZ1, stronger effect = lower value",0.91 (active)
same,normalized growth,"locus YML032C, strain rad52, stronger effect = lower value",0.908
same,normalized growth,"locus YML120C, strain ndi1, stronger effect = lower value",0.963
same,normalized growth,"locus YML124C, strain tub3, stronger effect = lower value",0.867 (active)
same,normalized growth,"locus YMR058W, strain fet3, stronger effect = lower value",0.916
same,normalized growth,"locus YMR078C, strain ctf18, stronger effect = lower value",0.839 (active)
same,normalized growth,"locus YMR125W, strain sto1, stronger effect = lower value",0.953
same,normalized growth,"locus YMR129W, stronger effect = lower value",0.952
same,normalized growth,"locus YMR205C, strain PFK2, stronger effect = lower value",0.844 (active)
same,normalized growth,"locus YMR223W, strain ubp8, stronger effect = lower value",0.9 (active)
same,normalized growth,"locus YMR231W, strain pep5, stronger effect = lower value",0.969
same,normalized growth,"locus YMR263W, strain SAP30, stronger effect = lower value",0.893
same,normalized growth,"locus YMR307W, strain GAS1, stronger effect = lower value",0.791
same,normalized growth,"locus YNL067W, strain RPL9B, stronger effect = lower value",0.93
same,normalized growth,"locus YNL071W, strain lat1, stronger effect = lower value",0.734 (active)
same,normalized growth,"locus YNL128W, strain TEP1, stronger effect = lower value",0.941
same,normalized growth,"locus YNL209W, strain ssb2, stronger effect = lower value",0.971
same,normalized growth,"locus YNL233W, strain BNI4, stronger effect = lower value",0.901
same,normalized growth,"locus YNL248C, strain rpa49, stronger effect = lower value",0.919
same,normalized growth,"locus YNL250W, strain rad50, stronger effect = lower value",0.767 (active)
same,normalized growth,"locus YNL271C, strain bni1, stronger effect = lower value",0.794 (active)
same,normalized growth,"locus YNL298W, strain CLA4, stronger effect = lower value",0.538 (active)
same,normalized growth,"locus YNL307C, strain MCK1, stronger effect = lower value",0.848 (active)
same,normalized growth,"locus YNL322C, strain KRE1 (second series), stronger effect = lower value",0.946
same,normalized growth,"locus YNR049C, strain mso1, stronger effect = lower value",0.943
same,normalized growth,"locus YNR052C, strain pop2, stronger effect = lower value",0.908 (active)
same,normalized growth,"locus YOL012C, strain htz1",1.5
same,normalized growth,"locus YOL147C, strain pex11, stronger effect = lower value",0.872 (active)
same,normalized growth,"locus YOR001W, strain rrp6, stronger effect = lower value",0.896
same,normalized growth,"locus YOR061W, strain CKA2, stronger effect = lower value",0.912
same,normalized growth,"locus YOR069W, strain VPS5, stronger effect = lower value",0.925 (active)
same,normalized growth,"locus YOR070C, strain gyp1, stronger effect = lower value",0.961
same,normalized growth,"locus YOR080W, strain dia2, stronger effect = lower value",0.965
same,normalized growth,"locus YOR083W, strain WHI5, stronger effect = lower value",0.928
same,normalized growth,"locus YOR106W, strain vam3, stronger effect = lower value",0.917
same,normalized growth,"locus YOR136W, strain idh2, stronger effect = lower value",0.938
same,normalized growth,"locus YOR144C, strain elg1, stronger effect = lower value",0.874 (active)
same,normalized growth,"locus YOR184W, strain ser1, stronger effect = lower value",0.9
same,normalized growth,"locus YOR265W, strain rbl2, stronger effect = lower value",0.96
same,normalized growth,"locus YOR270C, strain vph1, stronger effect = lower value",0.731 (active)
same,normalized growth,"locus YOR290C, strain snf2, stronger effect = lower value",0.797 (active)
same,normalized growth,"locus YOR316C, strain cot1, stronger effect = lower value",0.875 (active)
same,normalized growth,"locus YPL051W, strain arl3, stronger effect = lower value",0.897 (active)
same,normalized growth,"locus YPL078C, strain atp4, stronger effect = lower value",0.905
same,normalized growth,"locus YPL106C, strain sse1, stronger effect = lower value",0.928
same,normalized growth,"locus YPL240C, strain hsp82, stronger effect = lower value",0.95
same,normalized growth,"locus YPR119W, strain clb2, stronger effect = lower value",0.856 (active)
same,normalized growth,"locus YPR141C, strain kar3, stronger effect = lower value",0.802 (active)
same,normalized growth,"locus YPR163C, strain tif3, stronger effect = lower value",0.906 (active)
same,normalized growth,"locus YPR167C, strain met16, stronger effect = lower value",0.873 (active)
same,normalized growth,"strain wtn01, stronger effect = lower value",0.909
